# Measured values published in PubChem BioAssay (NCI).
# This is part of a sample that, as a whole, favours compounds with a hit. Of some 83,000 tested, about 20% had one in any assay.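 For each line, cells grew in 96-well plates with the test compound present at a single concentration for 48 hours.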 Values without a mark were called inactive. Calls of active or inactive are those of the source. The calls were made as follows: active = growth percent below 10; inactive = the rest.
# System: BT-549 breast
# Experiment: NCI-60 one-dose screen, 48 h (100 = growth as untreated, 0 = no growth, -100 = all killed)
# Conditions: 10 µM unless noted
row,Structure (SMILES),growth
1,O=C(O)C1C[C@](O)(c2ccc(F)cc2)[C@@H](c2ccc(F)cc2)O1 (stereo partly specified),71%
2,N=C(N)c1ccc(-c2ccc(-c3ccc(Cl)cc3Cl)o2)cc1,94.7%
3,C[N+](C)(C)CCOC(OCC[N+](C)(C)C)(c1ccccc1)c1ccccc1,101%
4,NC(N)=N/N=C/CO,96.7%
5,CCCCNC(=O)NS(=O)(=O)c1ccc(N2N=C(c3ccc(C)cc3C)CC2c2ccc(N(C)C)cc2)cc1 (stereo unspecified),45.6%
6,N[C@H]1CCC[C@@H]1NCCCCN1C(=O)c2cccc3cccc(c23)C1=O,74.1%
7,O=C1Nc2ccccc2/C1=N/N=C/c1c[nH]c2ccccc12,92.7%
8,C[C@@H]1CC[C@@H]2[C@@H]1[C@H](OC(=O)/C=C/c1ccccc1)[C@]1(C3CCCCC3)C[C@@H](NC(=O)CO)[C@@]2(C)O1,98.6%
9,CCCN1CCN(c2ccc3nc(-c4ccc5nc(-c6ccc(OCC)c(OCC)c6)[nH]c5c4)[nH]c3c2)CC1,-64% (active)
10,CCc1cc(Cc2cc(CC)cc(C(C)(C)C)c2O)c(O)c(C(C)(C)C)c1,40.5%
11,CNC(=O)c1c(NC(=O)c2ccc(C(C)(C)C)cc2)sc2c1CCC(=O)C2,1.12% (active)
12,CC(C)(C)c1ccc(C(=O)Nc2sc3c(c2C(N)=O)CCC(=O)C3)cc1,-10.3% (active)
13,COc1ccc(-n2nnc(C(=O)NCCc3c[nH]c4ccc(F)cc34)c2C)cc1,103%
14,C=CCN1C(=O)[C@]2(SC1=S)[C@H](c1cccc(Cl)c1)CN(C)[C@]21C(=O)NC2C=CC(Cl)=C[C@H]21 (stereo partly specified),34.1%
15,C=C1C(=O)O[C@H]2[C@H]1CC/C(COC(=O)/C=C\C(=O)NCc1ccc(Cn3c(=O)sn(CCCC)c3=O)cc1)=C\CC[C@@]1(C)O[C@@H]21,-73.3% (active)
16,CN1C[C@@H](c2ccc(Cl)cc2)[C@]2(NC(=S)N(c3ccc(F)c(Cl)c3)C2=O)[C@@]12C(=O)NC1C=CC(Cl)=C[C@H]12 (stereo partly specified),21.6%
17,c1ccc2[nH]c(SSc3nc4ncncc4[nH]3)nc2c1,46.7%
18,CCCCCOC(=O)c1cccc(NC(=O)CN(CC)CC)c1,72.6%

row,Structure (SMILES),growth
1,CN(CCCCCCCCNc1ccnc2ccccc12)Cc1ccc(-c2ccc(-c3ccc(C#N)cc3)s2)cc1,-30.1% (active)
2,CN(C)c1ccc2cc(-c3ccc(Cl)c(Cl)c3)c(N)nc2c1,48.3%
3,CCN(CC)CC(=O)Nc1cccc(C(=O)OC(C)C)c1,66%
4,CN(C)S(=O)(=O)n1cnc([C@@H]2[C@@H]3C(=O)OC[C@@H]3C[C@]23N=CN(Cc2ccccc2)C3=O)c1,116%
5,O=C(Oc1ccc([N+](=O)[O-])cc1)c1ccc(CBr)cc1,105%
6,CCN(CC)CCOc1ccc(/C(=C(\C)c2ccc(F)c(OC)c2)c2ccc(Cl)cc2)cc1,59.7%
7,CCOC(=O)c1nnn(C(Cc2ccccc2Cl)C(=O)OCC)c1C (stereo unspecified),107%
8,COc1ccc2c(c1)/C(=C\c1sc(=S)[nH]c1O)C(C(=O)O)=N2,109%
9,Cc1cc(Cc2cc(C)cc(C(C)(C)C)c2O)c(O)c(C(C)(C)C)c1,74.1%
10,N#Cc1c(N)nc2c(nnn2-c2cccc(Br)c2)c1N,97.1%
11,O=C(NCc1cn(Cc2cccc(Oc3ccccc3)c2)nn1)c1cccnc1NCc1ccc(Cl)cc1,41.1%
12,Nc1ccc(-c2cc3c(Nc4ccc(OCc5cccc(F)c5)c(Cl)c4)ncnc3s2)cc1,61.2%
13,COc1cccc(-c2nc3sccn3c2-c2ccnc(NCCNS(=O)(=O)c3c(Cl)cccc3Cl)c2)c1,30.4%
14,CC(=O)OCCc1ccccc1,107%
15,NS(=O)(=O)Oc1ccc(-c2sc3cc(O)ccc3c2C(=O)c2ccc(OCCN3CCCCC3)cc2)cc1,84.6%
16,NC(=O)c1c(NC(=O)c2ccc(C(F)(F)F)cc2Cl)sc2c1CCC(=O)C2,-33.2% (active)
17,Cc1c(C)c2c(c(C)c1NC(=O)/C=C\C(=O)O)CCC(C)(CCCC(C)CCCC(C)CCCC(C)C)O2 (stereo unspecified),-58.5% (active)
18,Cl.Fc1c[c-]c(-c2ccccn2)c(F)c1.[Pt].c1ccc([PH+](C[PH+](c2ccccc2)c2ccccc2)c2ccccc2)cc1,-85% (active)
